About 30 (0.04%) of roughly 69,000 compounds showed an effect of 50% or more. Only a selection was taken, and strong results are over-represented in it overall.
Each molecule was assayed against T1, Histidine--tRNA ligase (Trypanosoma cruzi (strain CL Brener)) (UniProt Q4DA54) (assay: Trypanosoma cruzi histidyl tRNA synthetase (Tc-HisRS)). Conditions: 30 µM.
T1 sequence (whole entry): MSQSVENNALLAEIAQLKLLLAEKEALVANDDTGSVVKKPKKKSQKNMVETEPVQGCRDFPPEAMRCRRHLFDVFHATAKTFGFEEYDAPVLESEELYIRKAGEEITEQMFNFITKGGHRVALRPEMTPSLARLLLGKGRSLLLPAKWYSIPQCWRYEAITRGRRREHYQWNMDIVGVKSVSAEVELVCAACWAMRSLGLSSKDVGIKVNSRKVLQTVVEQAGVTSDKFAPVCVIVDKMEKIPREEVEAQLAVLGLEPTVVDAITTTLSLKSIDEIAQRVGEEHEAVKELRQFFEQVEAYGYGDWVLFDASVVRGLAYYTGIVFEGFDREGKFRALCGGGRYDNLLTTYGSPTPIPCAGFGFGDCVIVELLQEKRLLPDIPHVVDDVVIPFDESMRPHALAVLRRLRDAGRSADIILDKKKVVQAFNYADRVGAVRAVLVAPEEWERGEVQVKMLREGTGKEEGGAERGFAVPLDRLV
Type: functional
Set-up: scale not given: direction of the effect not stated beside the values
Work on NCC1Cc2cccc(-c3nccc(N4CCC(O)CC4)n3)c2O1 (configuration not stated) yielded a Percent Effect of 20.4%. In the case of COc1ccc(CNC(=O)Nc2ccc(=O)n(C)c2)cc1, the Percent Effect is reported as 76.6%. With Cc1cccc(C(=O)N2C[C@H](NS(C)(=O)=O)[C@@H]3OCCC[C@@H]32)n1 the Percent Effect was 12.6%. In the case of CNC(=O)[C@@]12CCC3(CCN(C(=O)COC)CC3)[C@@H]1CN(S(C)(=O)=O)C2, the Percent Effect is reported as 3.74%. With Cc1ccc(C(=O)N2CCO[C@H]3[C@@H](OCc4ccccn4)CC[C@@H]32)o1 the Percent Effect was 5.43%. In the case of COc1ccc(OC)c(C2CCN(CC(C)(C)N3CCOCC3)C2)c1 (configuration not stated), the Percent Effect is reported as 8.29%. With CN(CC1CC1)c1ccc2ccc(C(=O)NCCc3ccccc3)cn12 the Percent Effect was 51.4%. Work on CNc1nc2c(s1)C(c1c(F)cccc1Cl)CC(=O)N2 (configuration not stated) yielded a Percent Effect of 52.2%. With c1cc(CN2C[C@@H]3OCCN(CC4CCCO4)[C@@H]3C2)co1 (some centres not stated) the Percent Effect was 2.94%. Cc1ccc(N2CCC3(CC2)COCCN(c2nccs2)C3)nn1 showed a Percent Effect of 62.3%. COC[C@@]12CCC[C@@H]1CN(C(=O)N1CCCC1)C2 showed a Percent Effect of 5.03%. Cc1noc(C)c1CN1C(=O)[C@H]2CC[C@@H]1CN(Cc1ccc(Cl)cc1)C2 showed a Percent Effect of 3.17%. CN(Cc1cccnc1)C[C@H]1OC[C@@H]2CCN(c3ncccn3)C[C@@H]21 was tested, and the Percent Effect was -3.09%. Work on Cc1ccc(CN2CCC[C@]3(C(=O)O)CN(CC4CC4)C[C@@H]3C2)s1 yielded a Percent Effect of -3.17%. Cn1cc(NC(=O)N2CCCC2c2cccnc2)ccc1=O (configuration not stated) showed a Percent Effect of 38.6%. Molecule Cc1ccc(N2CCN(C(=O)CN3C[C@@H]4CC[C@H]3C4)CC2=O)cc1 has a Percent Effect of 6.47%. With CNc1cc(-c2ccc(COCCN)cc2)c2cc[nH]c2n1 the Percent Effect was 4.88%. Work on c1cnc(N2CCC3(CC2)CN(CC2CC2)c2ccccc23)nc1 yielded a Percent Effect of 66.2%. CC(C)(O)CCc1cccc(C(=O)NCc2cnn3cccnc23)c1 showed a Percent Effect of 1.82%. With O=C(CO[C@@H]1CC[C@H]2[C@H]1OCCN2Cc1ccccn1)N1CCCC1 the Percent Effect was 7.53%. With COc1cccc(C2CC(=O)Nc3nc(N4CCCCC4)sc32)c1OC (configuration not stated) the Percent Effect was 74.5%. With COc1ccc(C2CC(=O)Nc3nc(N4CCOCC4)sc32)c(OC)c1 (configuration not stated) the Percent Effect was 72%. For CO[C@H]1[C@@H]2CC[C@H]1CN(c1nc(C)nc3ccsc13)C2, the Percent Effect was -6.52%. With CN1CCCCC1c1ncc2c(n1)CCN(Cc1ccc(Cl)c(F)c1)C2 (configuration not stated) the Percent Effect was 30%. Molecule Cc1ccc(S(=O)(=O)N2C[C@H]3C[C@H](NC(=O)c4ccnn4C)[C@H]3C2)cc1 has a Percent Effect of 5.95%. CNc1nc2c(s1)C(c1ccccc1F)CC(=O)N2 (configuration not stated) gave a Percent Effect of 14.9%. Cc1noc(C)c1CN1CCO[C@H]2CN(Cc3ccc(F)cc3)C[C@H]21 showed a Percent Effect of 7.2%. In the case of Cc1cc(C)nc(N2C[C@H]3OC(=O)N(CCc4cccc(Cl)c4)[C@H]3C2)n1, the Percent Effect is reported as 7.82%. Cn1nc(Cn2ccnc2)c2c1CN(c1ncccn1)C2 was tested, and the Percent Effect was 2.15%. In the case of CC(C)CN1C(=O)CO[C@@H]2CN(C(=O)CC(F)(F)F)C[C@H]21, the Percent Effect is reported as 7.53%. With NCC1CCN(C2CCN(c3ccc(-c4ccco4)cc3)CC2)C1 (configuration not stated) the Percent Effect was 50.6%. Molecule CNc1cc(-c2cccc(CN)c2)c2cc[nH]c2n1 has a Percent Effect of 81.7%. With CCCN1CC[C@@H]2[C@@H](CO[C@H]2CNC(=O)c2nccn2C)C1 the Percent Effect was 3.09%. COCCN1CCN(c2ccc3ccc(C(=O)NC4CC4)cn23)CC1 showed a Percent Effect of 35%. Molecule CN1CCC(NC(=O)[C@H]2CC[C@@H]3[C@@H](CCN3c3ncccn3)O2)CC1 has a Percent Effect of 5.75%. With CC1CCN(c2ccc(C(=O)N3CCCC3c3ccc[nH]3)cn2)CC1 (configuration not stated) the Percent Effect was 66.8%. CN(C)C(=O)CN1C[C@H]2CCN(C(=O)c3ccccc3)CC[C@H]2S1(=O)=O was tested, and the Percent Effect was 4.3%. Fc1ccc(F)c(CN2CCC(c3cc4ncccc4cn3)CC2)c1 was tested, and the Percent Effect was 29.2%. Work on Cc1nc(CN2C(=O)CC[C@@H]3[C@H]2CCN3C(=O)c2ccno2)cs1 yielded a Percent Effect of 8.87%. With Cc1cc(=O)n(C)cc1NC(=O)Cc1cccc(F)c1 the Percent Effect was 14.2%. For COc1ccc(CN2C[C@@H]3CC[C@H](C2)N(Cc2snnc2C)C3)cc1, the Percent Effect was 11.4%. With COCCN1CCN(Cc2nccs2)[C@H]2CS(=O)(=O)C[C@H]21 the Percent Effect was 4.08%. Work on O=C1CC(c2ccccc2C(F)(F)F)c2sc(N3CCOCC3)nc2N1 (configuration not stated) yielded a Percent Effect of 33.5%. Cc1ccnc(OC[C@@]23CCO[C@@H]2CCN(c2ncccn2)C3)n1 was tested, and the Percent Effect was 9.2%. O=C(CSc1nc2nncc-2c(O)n1-c1ccccc1)N1CCOCC1 showed a Percent Effect of 7.22%. Cc1ccc2nc(C(=O)N3CCCC[C@]4(C)NC(=O)CCC[C@H]34)cn2c1 gave a Percent Effect of 2.24%. In the case of Cn1cc(N2C(=O)CC[C@@H]3[C@H]2CCN3C(=O)c2cscn2)cn1, the Percent Effect is reported as 8.16%. c1cnc(N2C[C@@H]3COC[C@]3(COCC3CCCC3)C2)nc1 was tested, and the Percent Effect was 14.3%. Nc1nc2c(s1)C(c1c(F)cccc1Cl)CC(=O)N2 (configuration not stated) was tested, and the Percent Effect was -3.73%. Molecule CCC1=N[C@@]2(CC[C@@H]3CN(C(=O)NCc4ccccc4)C[C@@H]32)C(=O)N1C has a Percent Effect of 3.83%. Molecule O=C(NC1CC1)[C@@]12CCO[C@@H]1CCN(Cc1ccc3c(c1)OCO3)C2 has a Percent Effect of 1.11%. CC(C)NC(=O)[C@H]1C[C@@H]2[C@@H](C1)OCCN2Cc1cccs1 gave a Percent Effect of 3.48%. c1ccc2c(c1)N(CC1CCOC1)CC21CCN(c2cnccn2)CC1 (configuration not stated) showed a Percent Effect of 29.6%. For Cc1cc(C(=O)N2C[C@@H]3COC[C@]3(c3nnc(C)o3)C2)on1, the Percent Effect was 0.99%. O=C1O[C@@H]2CN(Cc3ccccc3F)C[C@@H]2N1CCCN1CCOCC1 was tested, and the Percent Effect was 10.2%. In the case of O=C(O)c1cncc(Cc2cccc(F)c2)c1, the Percent Effect is reported as 5.64%. COc1cccn(CC(=O)N2CCCC3(CCCO3)CC2)c1=O (configuration not stated) gave a Percent Effect of 71.3%. O=C(c1cnccn1)N1C[C@@H]2CCN(c3cccnc3)C[C@@H]2C1 gave a Percent Effect of 2.96%. Cc1ccc(N2CC3(CCN(c4nccs4)C3)C2)nn1 was tested, and the Percent Effect was 4.96%. COc1ccc(C2CC(=O)Nc3nc(N4CCOCC4)sc32)cc1 (configuration not stated) was tested, and the Percent Effect was -2.48%. Work on O=C(c1ccco1)N1CC[C@H]2[C@H]1CC(=O)N2c1cccnc1 yielded a Percent Effect of 0%. Molecule COCCN1C[C@H]2CC[C@@H]1CN(C(=O)CCc1c(C)nn(C)c1C)C2 has a Percent Effect of 13.1%. For O=C(c1ccc(F)cc1)N1C[C@@H]2COC[C@]2(COc2cccnc2)C1, the Percent Effect was 8.47%. CCN(CC)CCNC(=O)CCc1c(C)nn(-c2ccccc2Br)c1C gave a Percent Effect of 61.4%. In the case of CCN1CCO[C@@H]2CN(C(=O)NCc3ccccc3)CC[C@@H]2C1, the Percent Effect is reported as 1.06%. Molecule Cn1nc(Cn2ccnc2)c2c1CN(c1nccs1)C2 has a Percent Effect of 66.7%. In the case of CN(C)C(=O)[C@H]1C[C@@H]2CN(S(=O)(=O)c3ccccc3)C[C@H]1O2, the Percent Effect is reported as 5.91%. Molecule O=C(CCc1ccccc1)N[C@H]1CC[C@@]2(CCC(=O)N2)CC1 has a Percent Effect of 9.71%. Molecule Cc1occc1C(=O)N1C[C@@H]2OCCN(CCN3CCCC3)[C@@H]2C1 has a Percent Effect of 4.9%. O=C(O)[C@]12CCCN(CC3CCOC3)C[C@H]1CN(c1ncccn1)C2 (some centres not stated) showed a Percent Effect of -2.21%. Work on CCS(=O)(=O)N1Cc2c(Cn3ccnc3)nn(C)c2C1 yielded a Percent Effect of 2.67%. Work on CCC1=N[C@@]2(CC[C@@H]3CN(Cc4ccc(C)cc4)C[C@@H]32)C(=O)N1C yielded a Percent Effect of 7.41%. O=C(c1ccco1)N1CCO[C@@H]2CN(Cc3nccs3)CC[C@@H]2C1 gave a Percent Effect of 2.21%. Work on COc1cccc(C2CC(=O)Nc3nc(N4CCOCC4)sc32)c1OC (configuration not stated) yielded a Percent Effect of 65.2%. CC(C)NC(=O)[C@H]1C[C@@H]2CN(C(=O)NCc3ccccc3)C[C@H]1O2 was tested, and the Percent Effect was 9.09%. In the case of Cc1ccccc1C(=O)N1CC[C@@H]2CN(c3ncccn3)CCO[C@@H]2C1, the Percent Effect is reported as 0.98%. O=C(O)c1cncc(Cc2ccccc2F)c1 was tested, and the Percent Effect was -0.376%.

From ChEMBL document CHEMBL3988442, “University of Dundee, Small-Polar-MMV Screening Library” (2021)
